The full data set covers some 7,900 targets. This sample favours those with a hit. About 0.6% of all pairs of compound and target were hits. Unmarked numbers belong to inactive results.
What was measured:
Assay in all cases: log2 fold change, soluble protein after heating vs DMSO (PISA); higher = thermal stabilisation; K562 cells, 10 uM, 30 min; active = over 0.2 and 3.5 SD of the protein, either way, in both replicates (recomputed)
erlotinib = compound: C#Cc1cccc(Nc2ncnc3cc(OCCOC)c(OCCOC)cc23)c1 [erlotinib]
In short: (§1)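 Soluble protein was quantified by TMTpro 16plex LC-MS/MS after channel sums were equalised. It was obtained as the supernatant after 21,000xg for 90 min from pooled aliquots of K562 cells (2×10^6 cells/mL, 10 μM compound, 30 min) heated for 3 min across 48°C-58°C and extracted in PBS with 0.5% NP-40 at 4°C. Thermal stability values are relative to control samples and come from duplicates. They are given as log2 fold changes.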

[1] = compound: C/C(=N\NC(=O)C1=CC(=CC=C1)S(=O)(=O)N2CCOCC2)/C3=C(C=CC(=C3)Cl)O
In short: as §1

[2] = compound: C1=CC(=C(C=C1Cl)C2=NC3=NC=CN=C3C(=N2)NC4=CC=NC=C4)F
In short: as §1

[3] = compound: C1=CC(=CC=C1C2=NC3=C(N2)C=C(C=C3)C(=O)N)OC4=CC=C(C=C4)Cl
In short: as §1

[4] = compound: C1=CC2=C(C=CC(=C2)/C=C\3/C(=O)NC(=NCC4=CC=CS4)S3)N=C1
In short: as §1

[5] = compound: C1=CC2=NC=CN=C2C=C1/C=C/3\C(=O)NC(=O)S3
In short: as §1

[6] = compound: C1=CC=C(C=C1)C2=NC(=C(N2)C3=CC=NC=C3)C4=CC(=C(C=C4)Cl)O
In short: as §1

[7] = compound: C1=CC=C2C(=C1)C3=NNC4=CC=CC(=C43)C2=O
In short: as §1

[8] = compound: C1CCN(C1)C(=O)NC2=CC=CC(=C2)NC3=NC=C(C(=N3)NCCC4=CN=CN4)Br
In short: as §1

[9] = compound: C1CN(CCC1(CC2=CC=C(C=C2)Cl)N)C3=NC=NC4=C3C=CN4
In short: as §1

Sequence of UniProt Q9BWT6 (Q9BWT6 whole entry, looked up): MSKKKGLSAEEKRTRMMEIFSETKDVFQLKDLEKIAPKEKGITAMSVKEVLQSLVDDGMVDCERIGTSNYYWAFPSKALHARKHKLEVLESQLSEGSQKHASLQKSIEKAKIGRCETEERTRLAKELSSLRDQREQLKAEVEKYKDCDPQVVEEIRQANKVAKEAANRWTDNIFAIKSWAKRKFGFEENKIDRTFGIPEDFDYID
Sequence of UniProt Q9NRP0 (Q9NRP0 whole entry, looked up): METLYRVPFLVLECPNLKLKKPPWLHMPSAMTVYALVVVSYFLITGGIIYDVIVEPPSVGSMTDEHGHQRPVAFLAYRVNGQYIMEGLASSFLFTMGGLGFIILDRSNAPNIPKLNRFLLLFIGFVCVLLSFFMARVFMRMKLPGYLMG
Sequence of UniProt Q14149 (Q14149 whole entry, looked up): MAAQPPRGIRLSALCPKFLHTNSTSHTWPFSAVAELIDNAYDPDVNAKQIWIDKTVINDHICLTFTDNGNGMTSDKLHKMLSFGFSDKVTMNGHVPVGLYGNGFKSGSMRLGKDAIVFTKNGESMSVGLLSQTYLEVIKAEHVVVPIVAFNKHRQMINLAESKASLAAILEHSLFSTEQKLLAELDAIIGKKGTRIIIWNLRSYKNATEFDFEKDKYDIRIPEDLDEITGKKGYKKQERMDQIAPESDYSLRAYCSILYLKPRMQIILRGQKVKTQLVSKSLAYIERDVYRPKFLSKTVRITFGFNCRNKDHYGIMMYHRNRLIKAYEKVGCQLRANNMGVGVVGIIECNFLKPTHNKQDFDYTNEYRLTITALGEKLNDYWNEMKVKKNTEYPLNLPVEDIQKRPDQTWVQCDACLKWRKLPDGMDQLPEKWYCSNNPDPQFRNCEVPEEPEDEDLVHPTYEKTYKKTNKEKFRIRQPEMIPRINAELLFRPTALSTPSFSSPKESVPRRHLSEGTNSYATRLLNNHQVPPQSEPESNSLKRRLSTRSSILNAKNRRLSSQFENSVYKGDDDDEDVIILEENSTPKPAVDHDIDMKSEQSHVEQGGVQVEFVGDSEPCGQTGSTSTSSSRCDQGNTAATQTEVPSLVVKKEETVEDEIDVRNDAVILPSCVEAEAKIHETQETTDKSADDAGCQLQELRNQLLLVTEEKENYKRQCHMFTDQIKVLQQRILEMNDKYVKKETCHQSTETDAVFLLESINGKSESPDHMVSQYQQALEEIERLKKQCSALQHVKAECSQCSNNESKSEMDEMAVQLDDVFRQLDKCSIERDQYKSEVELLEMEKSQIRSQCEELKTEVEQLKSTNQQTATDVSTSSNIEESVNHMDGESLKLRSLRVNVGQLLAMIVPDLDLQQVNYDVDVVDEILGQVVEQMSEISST
Sequence of UniProt P35749 (P35749 whole entry, looked up): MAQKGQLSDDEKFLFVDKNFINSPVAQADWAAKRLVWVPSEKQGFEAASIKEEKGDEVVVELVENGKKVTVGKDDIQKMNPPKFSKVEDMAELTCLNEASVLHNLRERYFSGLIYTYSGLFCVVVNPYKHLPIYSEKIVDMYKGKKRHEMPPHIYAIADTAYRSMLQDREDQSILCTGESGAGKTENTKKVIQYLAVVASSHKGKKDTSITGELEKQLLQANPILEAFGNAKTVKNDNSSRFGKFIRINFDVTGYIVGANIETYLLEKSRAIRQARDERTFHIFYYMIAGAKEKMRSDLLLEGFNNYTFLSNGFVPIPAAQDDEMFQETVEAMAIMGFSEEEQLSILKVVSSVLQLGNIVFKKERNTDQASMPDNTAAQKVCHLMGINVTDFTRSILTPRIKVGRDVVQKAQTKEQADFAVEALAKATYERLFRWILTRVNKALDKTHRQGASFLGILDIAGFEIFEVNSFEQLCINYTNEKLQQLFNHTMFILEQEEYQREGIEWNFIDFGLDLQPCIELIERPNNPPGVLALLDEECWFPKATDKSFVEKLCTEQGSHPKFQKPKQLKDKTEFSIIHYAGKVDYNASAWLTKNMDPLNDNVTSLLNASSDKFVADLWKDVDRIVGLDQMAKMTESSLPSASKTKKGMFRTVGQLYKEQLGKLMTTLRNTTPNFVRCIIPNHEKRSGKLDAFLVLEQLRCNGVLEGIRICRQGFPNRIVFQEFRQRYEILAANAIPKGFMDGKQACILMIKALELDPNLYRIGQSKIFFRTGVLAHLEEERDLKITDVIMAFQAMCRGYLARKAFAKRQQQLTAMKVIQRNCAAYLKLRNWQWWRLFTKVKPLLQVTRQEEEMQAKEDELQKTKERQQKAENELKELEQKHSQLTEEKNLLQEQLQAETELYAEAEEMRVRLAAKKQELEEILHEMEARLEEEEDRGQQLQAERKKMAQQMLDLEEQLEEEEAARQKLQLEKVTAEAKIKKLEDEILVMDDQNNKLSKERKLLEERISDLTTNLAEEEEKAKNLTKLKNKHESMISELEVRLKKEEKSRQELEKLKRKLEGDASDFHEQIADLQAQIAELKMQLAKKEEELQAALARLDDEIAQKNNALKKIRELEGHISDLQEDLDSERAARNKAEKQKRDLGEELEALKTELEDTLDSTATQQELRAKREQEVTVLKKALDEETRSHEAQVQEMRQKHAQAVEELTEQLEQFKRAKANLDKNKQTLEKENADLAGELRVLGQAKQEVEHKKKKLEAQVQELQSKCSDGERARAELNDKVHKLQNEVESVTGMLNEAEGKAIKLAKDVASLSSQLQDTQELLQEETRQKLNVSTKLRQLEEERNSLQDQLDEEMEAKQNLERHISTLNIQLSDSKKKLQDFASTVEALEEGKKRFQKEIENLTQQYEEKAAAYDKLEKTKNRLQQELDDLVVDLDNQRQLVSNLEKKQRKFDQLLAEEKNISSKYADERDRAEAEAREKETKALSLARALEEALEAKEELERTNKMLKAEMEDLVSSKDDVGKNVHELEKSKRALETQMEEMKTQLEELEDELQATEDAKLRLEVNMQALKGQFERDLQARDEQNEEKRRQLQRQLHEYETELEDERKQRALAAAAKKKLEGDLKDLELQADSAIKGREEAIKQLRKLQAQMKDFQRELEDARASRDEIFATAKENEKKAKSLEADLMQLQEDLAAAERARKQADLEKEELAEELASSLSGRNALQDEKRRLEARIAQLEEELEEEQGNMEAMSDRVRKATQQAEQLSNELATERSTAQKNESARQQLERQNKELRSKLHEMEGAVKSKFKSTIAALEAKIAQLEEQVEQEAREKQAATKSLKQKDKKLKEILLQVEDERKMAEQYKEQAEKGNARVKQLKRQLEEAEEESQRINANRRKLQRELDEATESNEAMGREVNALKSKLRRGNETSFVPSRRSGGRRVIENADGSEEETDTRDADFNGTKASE
Sequence of UniProt Q8NI08 (Q8NI08 whole entry, looked up): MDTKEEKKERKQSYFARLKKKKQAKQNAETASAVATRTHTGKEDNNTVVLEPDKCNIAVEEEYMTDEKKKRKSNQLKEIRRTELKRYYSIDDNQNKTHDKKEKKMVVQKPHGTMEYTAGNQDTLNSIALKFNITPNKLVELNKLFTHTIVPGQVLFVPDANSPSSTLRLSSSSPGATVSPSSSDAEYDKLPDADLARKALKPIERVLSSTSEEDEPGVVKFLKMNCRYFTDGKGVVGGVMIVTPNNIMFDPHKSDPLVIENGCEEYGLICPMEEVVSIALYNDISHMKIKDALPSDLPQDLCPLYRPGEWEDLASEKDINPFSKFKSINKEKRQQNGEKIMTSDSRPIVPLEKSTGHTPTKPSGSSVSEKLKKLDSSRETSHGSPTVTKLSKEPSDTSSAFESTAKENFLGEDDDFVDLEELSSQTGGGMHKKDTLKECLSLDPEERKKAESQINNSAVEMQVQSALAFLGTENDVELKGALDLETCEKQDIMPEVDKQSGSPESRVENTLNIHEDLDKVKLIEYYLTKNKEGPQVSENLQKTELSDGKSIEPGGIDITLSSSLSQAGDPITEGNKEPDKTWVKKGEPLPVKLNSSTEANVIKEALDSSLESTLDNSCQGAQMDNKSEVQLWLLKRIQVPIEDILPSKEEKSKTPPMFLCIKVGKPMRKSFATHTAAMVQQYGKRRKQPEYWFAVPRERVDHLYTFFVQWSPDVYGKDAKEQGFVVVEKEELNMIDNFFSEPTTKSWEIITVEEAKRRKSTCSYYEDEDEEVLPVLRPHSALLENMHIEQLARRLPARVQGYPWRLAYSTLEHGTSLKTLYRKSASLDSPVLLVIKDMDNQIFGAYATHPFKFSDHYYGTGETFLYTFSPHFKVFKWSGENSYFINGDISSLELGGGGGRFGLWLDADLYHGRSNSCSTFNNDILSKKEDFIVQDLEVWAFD
Sequence of UniProt Q15014 (Q15014 whole entry, looked up): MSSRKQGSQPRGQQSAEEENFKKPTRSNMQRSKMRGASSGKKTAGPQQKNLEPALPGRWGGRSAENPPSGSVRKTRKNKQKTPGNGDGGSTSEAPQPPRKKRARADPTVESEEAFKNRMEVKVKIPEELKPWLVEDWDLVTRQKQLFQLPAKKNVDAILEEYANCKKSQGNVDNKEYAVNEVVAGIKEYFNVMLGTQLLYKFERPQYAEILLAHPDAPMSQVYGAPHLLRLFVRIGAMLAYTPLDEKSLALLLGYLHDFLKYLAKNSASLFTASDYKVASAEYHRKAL
Sequence of UniProt O60361 (O60361 whole entry, looked up): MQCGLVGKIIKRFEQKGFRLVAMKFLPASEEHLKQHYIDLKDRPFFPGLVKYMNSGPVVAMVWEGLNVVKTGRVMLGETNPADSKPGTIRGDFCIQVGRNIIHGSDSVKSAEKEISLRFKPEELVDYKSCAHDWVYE
Sequence of UniProt Q96DE0 (Q96DE0 whole entry, looked up): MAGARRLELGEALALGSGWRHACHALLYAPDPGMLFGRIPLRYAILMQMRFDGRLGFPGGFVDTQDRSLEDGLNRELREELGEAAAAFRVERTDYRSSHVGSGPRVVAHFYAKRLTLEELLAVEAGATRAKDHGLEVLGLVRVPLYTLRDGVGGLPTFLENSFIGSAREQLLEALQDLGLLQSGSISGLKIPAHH
Sequence of UniProt O00483 (O00483 whole entry, looked up): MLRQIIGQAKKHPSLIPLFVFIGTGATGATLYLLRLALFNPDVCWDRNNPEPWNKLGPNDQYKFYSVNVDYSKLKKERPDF

Target	log2 fold change (erlotinib)	log2 fold change [1]	log2 fold change [2]	log2 fold change [3]	log2 fold change [4]	log2 fold change [5]	log2 fold change [6]	log2 fold change [7]	log2 fold change [8]	log2 fold change [9]
MYH11 isoform 2 (UniProt P35749)	0.046	-0.081	0.096	0.02	0.032	0.018	-0.026	0.036	-0.046	0.028
OXA1L (UniProt Q15070)	-0.014	0.029	-0.005	0.012	0.01	0.021	0.006	-0.029	0.012	0.043
MKNK1 (UniProt Q9BUB5)	0.305 (active)	0.09	-0.05	0	0.011	0.081	-0.028	0.001	-0.051	-0.066
MORC3 (UniProt Q14149)	0.022	0.084	0.171	0.035	-0.024	0.068	0.012	0.014	-0.026	-0.162
OTUD4 (UniProt Q01804)	-0.032	-0.035	-0.137	0.042	-0.033	-0.025	0	0.038	-0.011	0.04
NMD3 (UniProt Q96D46)	0.025	0.011	0.052	0.023	0.009	-0.02	0.05	0.013	0.064	-0.281 (active)
MSL1 (UniProt Q68DK7)	0.185	-0.603 (active)	0.106	-0.193	0.069	-0.033	0.066	-0.026	–	–
ORC3 isoform 2 (UniProt Q9UBD5)	0.134	-0.068	-0.024	-0.021	0.214	0.042	0.013	0.072	-0.013	0.07
NSUN2 (UniProt Q08J23)	-0.017	0.137	-0.002	0.038	-0.018	0.006	-0.052	-0.112	-0.067	0.064
MRPS24 (UniProt Q96EL2)	-0.175	0.022	-0.032	0.062	0.016	-0.02	0.01	0.039	0.071	-0.1
NPEPPS (UniProt P55786)	0.002	0.058	0.054	-0.027	0.061	0.002	0.005	0.035	-0.009	0.045
NEMP1 (UniProt O14524)	-0.003	-0.011	-0.027	0.023	0.049	0.016	-0.056	-0.162	0.068	0.048
OSTC (UniProt Q9NRP0)	0.021	0.024	0.022	0.017	0.004	-0.001	0.014	0.048	-0.041	0.088
MRPS25 (UniProt P82663)	-0.069	-0.023	-0.022	0.084	-0.048	0	0.083	0.061	-0.036	-0.068
NBN (UniProt O60934)	0.064	0.087	0.06	0.033	0.005	0.028	0.012	0.002	-0.029	0.037
NAT14 (UniProt Q8WUY8)	-0.016	0.079	-0.002	0.014	0.057	0.046	0.135	0.033	0.002	-0.084
NIBAN1 (UniProt Q9BZQ8)	0.014	0.103	-0.022	0.017	0.058	-0.009	-0.005	-0.047	-0.017	-0.06
NDUFA4 (UniProt O00483)	-0.134	0.002	0.258	0.042	0.047	0.072	0.038	0.011	0.086	-0.017
MTOR (UniProt P42345)	0.015	0.041	0.021	-0.011	0.036	0.047	0.034	-0.004	0.065	-0.03
NCOR1 (UniProt O75376)	-0.057	0.021	-0.034	0.041	0.08	0.026	0.044	-0.21	-0.055	-0.051

Target	log2 fold change (erlotinib)	log2 fold change [1]	log2 fold change [2]	log2 fold change [3]	log2 fold change [4]	log2 fold change [5]	log2 fold change [6]	log2 fold change [7]	log2 fold change [8]	log2 fold change [9]
NOP56 (UniProt O00567)	-0.093	-0.012	-0.676 (active)	0.087	-0.232	0.045	-0.164	-0.109	-0.111	-0.15
NDFIP1 (UniProt Q9BT67)	-0.066	0.07	-0.046	0.077	-0.244	0.046	0.005	0.122	-0.234	-0.168
MRPS22 (UniProt P82650)	-0.052	0.026	-0.021	0.16	-0.082	0	0.026	0.068	-0.028	-0.101
MRPS27 isoform 2 (UniProt Q92552)	-0.044	-0.058	0.018	0.061	0.056	0.024	0.074	0.086	-0.048	-0.106
MRPL47 (UniProt Q9HD33)	-0.189	-0.107	-0.098	0.096	-0.002	-0.047	-0.012	0.094	-0.004	-0.273
OGFOD2 (UniProt Q6N063)	-0.051	-0.283 (active)	-0.047	0.011	0.089	0.14	0.004	0.041	0.023	0.017
MRPS16 (UniProt Q9Y3D3)	-0.126	0	-0.025	0.159	0.014	0.079	0.117	0.044	-0.085	-0.097
NCOA7 (UniProt Q8NI08)	-0.027	0.063	-0.047	0.004	0.07	-0.048	0.014	0.011	0.024	0.045
NIPSNAP2 (UniProt O75323)	0.024	0.065	0.076	0.106	0.044	-0.079	0.071	0.041	0.01	0.007
MRPL34 (UniProt Q9BQ48)	-0.029	-0.167	-0.116	0.101	-0.048	-0.03	0.006	0.018	-0.004	-0.174
MOV10 (UniProt Q9HCE1)	-0.103	-0.062	-0.242	0.026	-0.002	0.049	-0.049	-0.054	0.04	-0.158
NUP107 (UniProt P57740)	-0.05	0.004	-0.128	0.063	0.04	0.065	-0.037	-0.192	-0.145	-0.005
NME2P1 (UniProt O60361)	0.147	0.012	0.147	0.03	0.04	0.137	-0.163	0.026	0.076	0.078
MRPS5 (UniProt P82675)	-0.077	0.038	0.009	0.193	0.007	-0.008	0.027	0.158	-0.035	-0.085
OPA1 isoform 2 (UniProt O60313)	0.041	0.081	0.031	-0.021	0.07	0.01	0.126	0.027	-0.006	0.078
MT-ND1 (UniProt P03886)	-0.075	0.031	-0.028	0.097	-0.005	0.032	0.053	0.12	-0.187	0.018
NECTIN2 (UniProt Q92692)	0.002	0.005	0.064	-0.006	0.002	0.008	-0.04	-0.041	-0.045	0.077
NDUFB10 (UniProt O96000)	-0.009	-0.067	0.018	0.03	0.06	0.025	-0.038	-0.021	0.026	0.045
NDUFB7 (UniProt P17568)	-0.027	0.015	0.038	0.04	-0.011	0.061	0.031	-0.007	0.037	0.041
NEDD4 isoform 4 (UniProt P46934)	-0.024	0.067	0.048	-0.011	0.052	0.066	0.048	-0.001	0.003	-0.053

Target	log2 fold change (erlotinib)	log2 fold change [1]	log2 fold change [2]	log2 fold change [3]	log2 fold change [4]	log2 fold change [5]	log2 fold change [6]	log2 fold change [7]	log2 fold change [8]	log2 fold change [9]
MXRA7 (UniProt P84157)	-0.052	-0.109	-0.083	0.047	-0.067	0.018	-0.033	0.037	-0.038	0.013
MSTO1 (UniProt Q9BUK6)	0.031	0.06	0.075	-0.044	-0.003	0.007	0.038	0.043	0.011	-0.041
NMT2 (UniProt O60551)	0.028	0.031	0.007	0.004	0.062	0.032	-0.043	0.021	0.041	-0.369 (active)
NUDT16 (UniProt Q96DE0)	0.081	0	0.111	0.01	-0.034	-0.004	0.014	0.026	-0.085	0.081
NUP85 (UniProt Q9BW27)	0.046	0.08	0.037	0.036	0	0.028	-0.012	-0.066	-0.051	0.008
MRPS33 (UniProt Q9Y291)	0.023	-0.018	-0.129	0.021	0.019	0.032	-0.043	0.018	0.026	-0.133
MINK1 (UniProt Q8N4C8)	-0.05	0.053	-0.071	0.036	-0.045	0.001	-0.064	-0.203	-0.003	-0.008
NEDD4L (UniProt Q96PU5)	0.014	0.078	-0.078	0.005	0.016	0.035	0.146	0.019	-0.026	-0.076
MND1 (UniProt Q9BWT6)	-0.068	0.034	-0.003	-0.002	-0.011	0.015	-0.019	0.009	-0.081	-0.017
NMU (UniProt P48645)	-0.003	0.072	-0.02	0.063	-0.123	0.094	-0.129	-0.018	0.025	0.133
MORF4L2 (UniProt Q15014)	-0.114	-0.056	-0.181	0.02	-0.03	0.002	-0.108	-0.039	-0.108	-0.051
NRF1 isoform 4 (UniProt Q16656)	0.079	0.012	-0.161	-0.028	0.053	-0.001	-0.012	-0.116	-0.051	-0.003
MTFR1L (UniProt Q9H019)	-0.002	-0.013	-0.202	0.064	-0.001	-0.03	0.077	0.13	0.036	-0.027
NUP210 (UniProt Q8TEM1)	0.021	0.004	0.06	-0.004	0.011	0.015	-0.018	-0.186	-0.009	0.012
NUDT21 (UniProt O43809)	-0.02	0.07	-0.127	0.047	-0.035	-0.015	-0.026	0.008	0.003	-0.089
NUMA1 (UniProt Q14980)	-0.03	-0.006	-0.109	0.017	0.02	0.019	0.031	-0.054	-0.055	-0.211
NFYC (UniProt Q13952)	0.014	0.004	0.016	-0.006	0.059	0.007	0.007	0.01	-0.034	-0.042
NCK1 (UniProt P16333)	0.045	0.206	-0.066	0	0.179	-0.019	-0.084	0	-0.135	-0.081
NELFB isoform 2 (UniProt Q8WX92)	0.046	0.151	0	-0.036	0.054	0.07	-0.049	0.01	-0.075	-0.025
MRPS10 (UniProt P82664)	-0.036	-0.089	-0.103	0.048	0.102	0.023	-0.037	0.04	0.001	-0.012

— the supplement of paper PMC10849652
